Among the test systems are SR leukemia; RPMI-8226 leukemia; OVCAR-8 ovarian; OVCAR-5 ovarian; OVCAR-4 ovarian; SK-OV-3 ovarian; IGROV1 ovarian; OVCAR-3 ovarian; HS 578T breast; NCI/ADR-RES ovarian.
What all share (assay): NCI-60 one-dose screen, 48 h (100 = growth as untreated, 0 = no growth, -100 = all killed)
What all share (conditions): 10 µM unless noted

The panel holds about 83,000 compounds, 20% with a hit somewhere; the sample as a whole holds those more often.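 Cell lines were cultured in 96-well plates, exposed to a single compound concentration, and assessed for percent growth 48 hours later.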 A number with no mark means an inactive call. Activity calls are given as the source filed them. How the source made its calls: active means growth percent below 10; inactive means the rest.

Consider `C/C(CC1(O)C(=O)Nc2ccccc21)=N\O` (stereo not given), for which the growth was 100% in the assay on SR leukemia; 100% in the assay on RPMI-8226 leukemia; 101% in the assay with OVCAR-8 ovarian; 99.2% in the assay with OVCAR-5 ovarian; 95.1% in the assay on OVCAR-4 ovarian; 108% in the assay on SK-OV-3 ovarian. Also, the growth was 97.9% in the assay with IGROV1 ovarian, 106% with OVCAR-3 ovarian, 97.4% in the assay on HS 578T breast and 95.9% in the assay with NCI/ADR-RES ovarian.

With `N#Cc1c(-c2cccs2)cc(-c2cnccn2)nc1SCC(=O)N/N=C/c1ccncc1`, the growth is 93.6% with SR leukemia; 103% in the assay with RPMI-8226 leukemia; 103% with OVCAR-8 ovarian; 114% with OVCAR-5 ovarian; 111% with OVCAR-4 ovarian; 109% with SK-OV-3 ovarian. Also, the growth in the assay on IGROV1 ovarian was 104%; in the assay with OVCAR-3 ovarian, 117%; in the assay with HS 578T breast, 109%; with NCI/ADR-RES ovarian, 108%.

For `COc1ccc(C2CC(c3cccc(OCCCCOc4cccc(C5=NOC(c6ccc(OC)cc6)C5)c4)c3)=NO2)cc1` (stereo not given), the growth is 29.9% in the assay on SR leukemia; -21.9% (active) with RPMI-8226 leukemia; 93.5% in the assay with OVCAR-8 ovarian; 111% in the assay with OVCAR-5 ovarian; 90.3% in the assay on OVCAR-4 ovarian; 106% in the assay with SK-OV-3 ovarian. In addition, the growth is 89.6% in the assay with IGROV1 ovarian, 96.2% in the assay with OVCAR-3 ovarian, 109% in the assay with HS 578T breast and 107% with NCI/ADR-RES ovarian.

Consider `NCCNC(=O)c1cccc(COc2ccccc2NC(=O)c2cc(Cl)c(Cl)[nH]2)c1`, for which the growth is 8.2% (active) in the assay on SR leukemia; 101% in the assay with RPMI-8226 leukemia; 92.1% in the assay on OVCAR-8 ovarian; 96.8% in the assay on OVCAR-5 ovarian; 97.7% with OVCAR-4 ovarian; 111% in the assay on SK-OV-3 ovarian. Further, the growth in the assay with IGROV1 ovarian is 94.6%; in the assay with OVCAR-3 ovarian it was 109%; with HS 578T breast, 103%; in the assay on NCI/ADR-RES ovarian, 101%.

For the compound `Cc1ccc(S(=O)(=O)NCCCNc2nccc(-c3[nH]c(-c4ccccc4)nc3-c3ccc(F)c(O)c3)n2)cc1`, the growth is 33.8% in the assay with SR leukemia; 53.7% in the assay on RPMI-8226 leukemia; 86.7% in the assay on OVCAR-8 ovarian; 143% in the assay with OVCAR-5 ovarian; 107% with OVCAR-4 ovarian; 117% in the assay with SK-OV-3 ovarian. In addition, the growth is 99% with IGROV1 ovarian, 132% with OVCAR-3 ovarian, 99.6% in the assay with HS 578T breast and 104% in the assay with NCI/ADR-RES ovarian.

`Cc1ccc(C)c(NC2=C(Cl)C(=O)c3nc(C)ccc3C2=O)c1`: the growth is 1.99% (active) in the assay with SR leukemia; -41.9% (active) in the assay with RPMI-8226 leukemia; 9.92% (active) in the assay on OVCAR-8 ovarian; -71.8% (active) in the assay on OVCAR-5 ovarian; -96% (active) in the assay on OVCAR-4 ovarian; 93% with SK-OV-3 ovarian. The growth with IGROV1 ovarian was -66.8% (active); in the assay on OVCAR-3 ovarian it was -97.4% (active); in the assay on HS 578T breast, -24.8% (active); in the assay with NCI/ADR-RES ovarian it was -6.86% (active).

`CC(Nc1c(C#N)cnc2ccc(-c3cncc(-c4n[nH]c(=O)o4)c3)cc12)c1ccccc1` (stereo not given): the growth was 6.62% (active) in the assay with SR leukemia; 10.5% in the assay with RPMI-8226 leukemia; 18.1% in the assay on OVCAR-8 ovarian; 26% in the assay on OVCAR-5 ovarian; -5.14% (active) with OVCAR-4 ovarian; 3.52% (active) in the assay with SK-OV-3 ovarian. For the same compound, the growth in the assay on IGROV1 ovarian is -20% (active); with OVCAR-3 ovarian it was 3.98% (active); in the assay on HS 578T breast it was -22.2% (active); in the assay with NCI/ADR-RES ovarian it was 67.7%.

For the compound `Cc1[nH]c(C(=O)Nc2ccccc2OCc2cccc(C(=O)NC3CCCNC3)c2)c(Cl)c1Cl` (stereo not given), the growth was -30.5% (active) in the assay with SR leukemia; -19.1% (active) in the assay on RPMI-8226 leukemia; -44.3% (active) with OVCAR-8 ovarian; -87.8% (active) with OVCAR-5 ovarian; -73.4% (active) with OVCAR-4 ovarian; 108% with SK-OV-3 ovarian. Moreover, the growth is -71.3% (active) with IGROV1 ovarian, -85.7% (active) in the assay with OVCAR-3 ovarian, 93% in the assay on HS 578T breast and -2.67% (active) in the assay with NCI/ADR-RES ovarian.

Take `O=C(CN1CCN(c2cc(=O)[nH]c3ccc(F)cc23)CC1)N(c1ccccc1)c1ccccc1`: the growth in the assay with SR leukemia was 90.8%; in the assay with RPMI-8226 leukemia it was 115%; in the assay with OVCAR-8 ovarian it was 108%; with OVCAR-5 ovarian, 102%; in the assay with OVCAR-4 ovarian, 101%; in the assay with SK-OV-3 ovarian, 109%. In addition, the growth in the assay on IGROV1 ovarian was 99.8%; in the assay on OVCAR-3 ovarian, 109%; in the assay on HS 578T breast, 101%; with NCI/ADR-RES ovarian, 102%.

As to `CCCCCCN1C=C/C(=C\C(=O)n2ccc3ccccc32)c2ccccc21`, the growth in the assay with SR leukemia was 54.3%; in the assay on RPMI-8226 leukemia it was 12.7%; in the assay on OVCAR-8 ovarian, 73.8%; in the assay with OVCAR-5 ovarian it was 90.9%; in the assay with OVCAR-4 ovarian it was 33.3%; in the assay on SK-OV-3 ovarian, 59.9%. In addition, the growth is 42.9% in the assay on IGROV1 ovarian, 58.4% with OVCAR-3 ovarian, 84.9% with HS 578T breast and 84.7% in the assay with NCI/ADR-RES ovarian.

In the case of `Cc1ccc(/C(N)=N/C(N)=N/c2nc3ccccc3s2)cc1`, the growth in the assay with SR leukemia is 21.1%; in the assay with RPMI-8226 leukemia it was 78.3%; in the assay on OVCAR-8 ovarian, 78.8%; with OVCAR-5 ovarian it was 111%; with OVCAR-4 ovarian it was 105%; with SK-OV-3 ovarian, 134%. Further, the growth was 67.3% in the assay with IGROV1 ovarian, 106% with OVCAR-3 ovarian, 112% in the assay with HS 578T breast and 31.1% in the assay with NCI/ADR-RES ovarian.

Regarding `CCOC(=O)c1c(NC(=O)c2cccc(C(F)(F)F)c2)sc2c1CCC(=O)C2`, the growth with SR leukemia is 8.07% (active); in the assay with RPMI-8226 leukemia, 7.65% (active); with OVCAR-8 ovarian, 19.7%; with OVCAR-5 ovarian it was 40.4%; in the assay with OVCAR-4 ovarian, 0.236% (active); in the assay with SK-OV-3 ovarian, 82.4%. Also, the growth is 18.4% in the assay with IGROV1 ovarian, 25.8% in the assay with OVCAR-3 ovarian, 36.5% with HS 578T breast and 12.5% with NCI/ADR-RES ovarian.

For the compound `CN(C)CCCOc1ccc(C(=C(c2ccccc2)C2CCCC2)c2ccc(OCCCN(C)C)cc2)cc1`, the growth with SR leukemia is -37% (active); in the assay on RPMI-8226 leukemia, -32.1% (active); in the assay with OVCAR-8 ovarian, -84.2% (active); in the assay with OVCAR-5 ovarian, -92.9% (active); in the assay on OVCAR-4 ovarian it was -89.4% (active); with SK-OV-3 ovarian it was -86.4% (active). In addition, the growth in the assay on IGROV1 ovarian is -84.7% (active); with OVCAR-3 ovarian, -91.7% (active); in the assay on HS 578T breast it was -60.7% (active); in the assay on NCI/ADR-RES ovarian, -80% (active).

Source of the values: PubChem BioAssay (NCI).
